Assay results: PubChem BioAssay (NCI)
About 83,000 compounds went through this panel and 20% of them were active in at least one assay; those are over-represented in the sample as a whole.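 Values shown are percent growth following 48 h exposure of cells in 96-well plates to a single concentration of compound; below 10 was considered active.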 A number with no mark means an inactive call. Activity calls are given as the source filed them.

What was measured:
Assay in all cases: NCI-60 one-dose screen, 48 h (100 = growth as untreated, 0 = no growth, -100 = all killed)
Settings in all cases: 10 µM unless noted
DU-145 prostate = system: DU-145 prostate
K-562 leukemia = system: K-562 leukemia
MALME-3M melanoma = system: MALME-3M melanoma
MDA-MB-231 breast = system: MDA-MB-231 breast
RXF 393 renal = system: RXF 393 renal
SF-268 CNS = system: SF-268 CNS
SF-295 CNS = system: SF-295 CNS
SF-539 CNS = system: SF-539 CNS
UACC-257 melanoma = system: UACC-257 melanoma
M14 melanoma = system: M14 melanoma
HCT-15 colon = system: HCT-15 colon
HT29 colon = system: HT29 colon
SNB-75 CNS = system: SNB-75 CNS
SNB-19 CNS = system: SNB-19 CNS
U251 CNS = system: U251 CNS
PC-3 prostate = system: PC-3 prostate
SK-MEL-5 melanoma = system: SK-MEL-5 melanoma
UACC-62 melanoma = system: UACC-62 melanoma
LOX IMVI melanoma = system: LOX IMVI melanoma
SK-MEL-28 melanoma = system: SK-MEL-28 melanoma

Compound	growth (DU-145 prostate)	growth (K-562 leukemia)	growth (MALME-3M melanoma)	growth (MDA-MB-231 breast)	growth (RXF 393 renal)	growth (SF-268 CNS)	growth (SF-295 CNS)	growth (SF-539 CNS)	growth (UACC-257 melanoma)	growth (M14 melanoma)	growth (HCT-15 colon)	growth (HT29 colon)	growth (SNB-75 CNS)	growth (SNB-19 CNS)	growth (U251 CNS)	growth (PC-3 prostate)	growth (SK-MEL-5 melanoma)	growth (UACC-62 melanoma)	growth (LOX IMVI melanoma)	growth (SK-MEL-28 melanoma)
CN1CCN(CC(=O)Nc2nc(-c3cccc(NS(=O)(=O)c4cccc5c(N(C)C)cccc45)c3)cs2)CC1	81.3%	9.93% (active)	84%	50.3%	70.4%	76.9%	62.1%	75.6%	91.2%	102%	42.6%	35.2%	74.3%	73.3%	65.9%	42.2%	48.9%	54%	29.7%	78.2%
C=CC(=O)Nc1cccc(Oc2nccc(Nc3nnc(C4CC4)s3)n2)c1	94.5%	81.9%	111%	67.1%	86.1%	89.8%	104%	89.1%	105%	113%	91.5%	96.8%	71.4%	82.7%	94.1%	91.7%	89.5%	95.6%	89.6%	98.8%
O=C(Nc1ccccc1)Nc1cccc(Oc2nnc(Cl)c3ccccc23)c1	39%	51.6%	-29.6% (active)	32.1%	-3.63% (active)	25.9%	31.2%	-22% (active)	22%	46.3%	36.4%	23.8%	-42% (active)	9.64% (active)	4.84% (active)	25.9%	32.9%	41.3%	32.1%	44.2%
CN(C)c1ccc(-c2ccc3[nH]c(=O)nc(-c4ccccc4)c3c2)cn1	65.1%	7.91% (active)	51.2%	44.6%	64.5%	55.5%	39.5%	28.3%	80.8%	13.7%	28.1%	14.1%	27.9%	50.4%	38.1%	47.2%	39.6%	48.5%	38.5%	55.8%
Fc1c[c-]c(-c2ccccn2)c(F)c1.[CH3-].[Pt+2].c1ccc(P(C[PH+](c2ccccc2)c2ccccc2)c2ccccc2)cc1	5.54% (active)	4.93% (active)	-83.2% (active)	-59% (active)	-82.3% (active)	16.9%	6.1% (active)	-86.3% (active)	-4.95% (active)	-20% (active)	-51.4% (active)	1.16% (active)	-14.1% (active)	-54.8% (active)	-71.7% (active)	-33.2% (active)	-97.1% (active)	-18.7% (active)	-92.9% (active)	-51.2% (active)
COc1ccc2c(c1)O/C(=C\c1cccc(OCC(=O)Nc3nc(C)c(C)s3)c1)C2=O	-96.2% (active)	-41.3% (active)	-54% (active)	21.2%	-66.3% (active)	-55.4% (active)	-80.2% (active)	-78.9% (active)	88.5%	-15.1% (active)	94.1%	-29.9% (active)	-63.1% (active)	88.5%	-64.5% (active)	-38.7% (active)	111%	81.7%	-68% (active)	84.8%
Cc1ccc(-n2nc3c(c(C#N)c2=O)CC(c2ccccc2Cl)C([N+](=O)[O-])=C3O)cc1 (stereo not given)	107%	81.7%	101%	82.4%	101%	90%	101%	99.8%	102%	99.6%	61.3%	118%	75.1%	97.1%	90%	66.6%	75%	84.3%	81.4%	106%
Cc1c2c(c(C)c3c1oc1cc(O)ccc13)C(=O)N(CCN1CCCCC1)C2=O	68.4%	3.97% (active)	100%	83%	87.1%	73.4%	102%	91.6%	110%	91.7%	95.4%	61.3%	87.3%	88.9%	86.4%	83.8%	96%	99.2%	95.4%	106%
Cc1ccc2nc(C)c(-c3nnc(SCc4ccc(C#N)cc4)o3)n2c1	112%	38%	101%	74.2%	89.5%	96.6%	92.9%	88.3%	119%	102%	79.6%	115%	77.7%	90.7%	95.3%	109%	92.9%	74.4%	93.2%	100%
COc1c(CCC[P+](c2ccccc2)(c2ccccc2)c2ccccc2)cc2c(c1OC)OCO2	23.5%	12.3%	9.97% (active)	-8.84% (active)	29%	15.4%	20.8%	20.2%	-3.96% (active)	12.2%	92.3%	38.2%	-3.69% (active)	9.64% (active)	7.32% (active)	-0.165% (active)	-68.6% (active)	-3.8% (active)	15.9%	25.1%
COc1ccc(C2=Nc3c(N)ncnc3NC(c3ccc4c(c3)OCO4)C2)cc1 (stereo not given)	97.1%	113%	105%	73.9%	66%	89.6%	118%	90.3%	116%	73.8%	94.8%	93.2%	66.2%	85%	94.3%	77.2%	88.2%	80.6%	94%	101%
COc1cc(CCC[P+](c2ccccc2)(c2ccccc2)c2ccccc2)cc2c1OCO2	48.2%	21.8%	14.6%	29%	76.3%	26.1%	68.6%	43%	17.4%	30.8%	106%	79.3%	12.7%	14.9%	23.9%	16.7%	-41.2% (active)	-3.87% (active)	32%	27.1%
COc1ccc(-c2nc3c(c(=O)n2C(C)=O)C(c2ccc(Cl)cc2)c2sc4c(Cl)cccc4c2O3)cc1 (stereo not given)	-5.67% (active)	2.48% (active)	39.8%	-41.2% (active)	-27.4% (active)	-9.95% (active)	1.12% (active)	-51.8% (active)	12.2%	-36.3% (active)	-29.1% (active)	-49.4% (active)	-12.7% (active)	12.7%	-34.3% (active)	1.24% (active)	-23.3% (active)	5.57% (active)	-49.6% (active)	23.4%
COC(=O)c1ccc(C2Nc3ccc(S(=O)(=O)Nc4ccc(C)c(C)c4)cc3C3OCCC23)cc1 (stereo not given)	100%	40.8%	77.4%	83.9%	101%	78%	77.4%	96.2%	79.6%	94.1%	71.2%	83.7%	79.1%	78.2%	71.5%	82.4%	58%	65.3%	93%	99.5%
COc1cc(C2CC(=O)Nc3c2c(C)nn3-c2nc3ccccc3[nH]2)c(OC)c2c1OCO2 (stereo not given)	88.5%	17.2%	73.9%	73.4%	73.2%	71%	36.9%	78.4%	85.5%	52.1%	40.2%	95%	31.1%	71.4%	67.8%	71.3%	56.9%	55.5%	82.1%	75.8%
COc1ccccc1N1C(=O)/C(=C/C2=Cc3ccccc3OC2)SC1=S	100%	75%	92.9%	88.1%	103%	109%	91.5%	103%	100%	98.2%	65.3%	99.6%	97.8%	91.1%	95.7%	77.1%	97.7%	86%	105%	92.8%
